# Myeloid diff MLP – promotes myeloid progenitor differentiation. ER-HoxA9 myeloid progenitors, lysozyme-GFP differentiation, flow cytometry. calls only at 10 µM. 1% of 360,000 active. AID 624256;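 active = normalized GFP-positive differentiation at or above the plate's own cutoff, the solvent-only control mean plus 3 SD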;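 note: cells exposed to compound for four days before flow analysis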
# FAS-TE inh – blocks the thioesterase domain of human fatty acid synthase; P49327; recombinant FAS-TE, OMFH fluorogenic substrate, fluorescence endpoint; inhibition, % at 15 µM; 0.67% of 360,000 active; AID 602261;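 active = compounds whose normalised, plate-corrected inhibition of enzyme fluorescence in the single-dose primary screen is 50% or more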;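 note: 0% = DMSO with enzyme and 100% = substrate without enzyme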
# CRFR2-BP antag – CRF-BP/CRF-R2 complex antagonism. HEK293 CRF-R2/CRF-BP, CRF-induced calcium fluorescence. inhibition, % at 11.8 µM. 0.59% of 350,000 active;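 active = inhibition of the ligand-induced calcium signal above about 50% at the single tested concentration, limit read from the data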
# NadD block – blocks S. aureus nicotinate mononucleotide adenylyltransferase. purified NadD enzyme, colorimetric absorbance read-out. inhibition, % at 20 µM. AID 602399. 0.78% of 360,000 active; in the data active = inhibition above about 26%
# CendR NRP1 mod – alters CendR peptide binding to human NRP-1; 0.85% of 360,000 active; O14786; FAM-RPARPAR peptide binding to NRP-1, fluorescence polarization; AID 602438; inhibition, % at 25 µM;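 active = inhibition or corrected inhibition above about 18%, plus a signal ratio from 0.5 to 1.5, limit read from the data, passing the limit was not always enough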
# * = called active by the depositor; i = inactive; · = no result given; + = active, no number. Rows were chosen to be rich in hits. Some 3.6% of all compounds tested hit in one or more screens of this group.
SMILES,Myeloid diff MLP,FAS-TE inh,CRFR2-BP antag,NadD block,CendR NRP1 mod
CCOC(=O)N1CCN(C(=O)C[C@@H]2C[C@@]3(C(=O)OCC)CCCC=C3N(Cc3ccc4c(c3)OCO4)C2=O)CC1,i,-6,·,6,1
COC(=O)c1c(Cl)c2n3ccccc3c(C)c(-c3ccccc3)c-2c1C(=O)OC,i,-10,14,-5,38*
CCOc1cc(CNCc2ccncc2)cc(Br)c1OCc1ccccc1F,i,2,-26,-7,6
Cc1cc(C)c2c(n1)SCC(=O)N2CC(=O)Nc1c(C)cccc1C,i,-12,2,-6,9
N#C/C(=N\Nc1ccc([N+](=O)[O-])cc1)C(N)=S,i,23,57*,1,-37
COc1ccc(N/N=C(/N=Nc2nc(C)cc(=O)[nH]2)c2ccccc2)cc1,·,2,57*,4,44*
CC(C)c1ccc(S(=O)(=O)/N=C2/C=C(Sc3ncn[nH]3)C(=O)c3ccccc32)cc1,i,14,-15,83*,-6
O=C(NCCC(F)(F)F)C1Cc2c(-c3ccc(Cl)cc3)ccnc2O1 (stereo not drawn),i,4,·,1,27*
CCn1c(SCC(=O)Nc2ccc3c(c2)c2ccccc2n3CC)nnc1-c1ccco1,i,6,-3,63*,-81
COc1ccc(NC(=O)CCS(=O)(=O)c2ccc3c(c2)CCN3C(C)=O)cc1,i,-5,-16,-7,-8
COc1ccccc1Nc1nc2nonc2nc1N1CCC(C)CC1,i,-3,-11,2,-5
Cn1c(=O)c(=O)n(C)c2cc([N+](=O)[O-])c(N3CCOCC3)cc21,i,3,-6,-6,4
Cc1cccc(NC(=O)C2CC(=O)OC23CCCCC3)c1 (stereo not drawn),i,-6,-11,1,10
Cc1cccc(C2=NNC(=O)C(c3ccc(Cl)cc3)C2)c1 (stereo not drawn),i,8,-30,-10,25*
Cn1c(C(=O)N2CCN(c3ncccn3)CC2)cc2c(=O)n(C)c3ccccc3c21,i,-6,2,2,3
O=C(Nc1ccc(N2CCOCC2)c(S(=O)(=O)Nc2ccccc2Cl)c1)c1ccc(F)cc1,i,27,-12,0,0
Cc1cc2nc(-c3cccc(Cl)c3)c(Cc3ccccc3)n2c(C)c1Br,i,11,·,14,-21
CC1CCc2[nH]c3ccc(C(=O)NCCCOC(C)C)cc3c2C1 (stereo not drawn),i,-2,-5,4,35*
CC(=O)c1ccc(N2CCN(C(=O)CCS(=O)(=O)c3ccc4c(c3)CCN4C(C)=O)CC2)cc1,i,-4,80*,0,6
CCOC(=O)C1=C(C)N=c2s/c(=C\c3cccn3C)c(=O)n2C1c1cccc(OC)c1OC (stereo not drawn),+,-19,-21,8,-173
O=C(NNS(=O)(=O)c1ccccc1)c1cnn(-c2ccccc2)c1-n1cccc1,i,-4,-7,2,7
CCCN1CCC(=O)N([C@H](COc2ccccc2)CC(C)C)CC1,i,-7,1,-1,28*
Cc1ccc2cc3c(=O)n(C)cc(C=O)c3nc2c1,i,-4,6,0,5
CCC(C)NCC(=O)Nc1ccc(-c2nc3cc(NC(=O)CNC(C)CC)ccc3o2)cc1 (stereo not drawn),+,-6,-3,-8,9
COC(=O)CCC(C)C1CCC2C3CCC4CC(O)CCC4(C)C3=CC(=O)C12C (stereo not drawn),i,2,-1,-1,6
SMILES,Myeloid diff MLP,FAS-TE inh,CRFR2-BP antag,NadD block,CendR NRP1 mod
Cc1cccc(N(C)c2ncnc3onc(-c4ccc(F)cc4)c23)c1C,i,11,-4,1,22*
COc1ccc(NC(=O)c2c(-c3c(Cl)cccc3Cl)noc2C)cn1,i,0,13,-1,0
CC(C)c1ccc(CC(=O)N2CCC2(C)C(=O)Nc2ccc3c(c2)OCCO3)cc1 (stereo not drawn),i,14,·,-6,7
Cc1ccc(S(=O)(=O)N2CCCN(c3nc4cc(C)ccc4cc3C#N)CC2)cc1,+,-21,-43,16,-69
Cc1cc(C)n(CC(C)NCc2cn[nH]c2-c2ccc(C)c(C)c2)n1 (stereo not drawn),+,-3,12,-10,0
CC1(c2nnnn2Cc2ccccc2)CCC(=O)N1Cc1ccco1 (stereo not drawn),i,-7,·,4,12
